A549 viability: A549 cytotoxicity, counter-screen for Nrf2 inhibitors; A549 ARE-Fluc cells, CellTiter-Fluor viability, 18-24 h; Potency, µM (highest dose often 46 µM), for the others: at the top dose activity change, negative = cytotoxicity, most hits filed as inhibitors; 390,000 compounds, 0.16% hits; also: % is scaled to controls: 0 for no effect and ±100 for the full control effect
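Cytotoxicity counterscreen: CellTiter-Fluor fluorescence was measured in A549 ARE_Fluc cells after 18-24 h of compound exposure in a concentration series. The subsequent BugLite luminescent read reports ARE-luciferase activity.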
Nrf2 block: blocks Nrf2 signaling. A549 ARE-Fluc reporter, luciferase luminescence, 18-24 h. Potency, µM (series often up to 46 µM), for inactives: at the top dose activity change, negative = inhibition, usual class: inhibitors. 360,000 compounds, 2.1% hits. AID 504444; also: % is scaled to controls: 0 for no effect and ±100 for the full control effect; nearly all actives have a fitted effect of over 60% in size
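In this cell-based qHTS, ARE-driven firefly luciferase in A549 cells reports Nrf2 activity; the luminescent signal after BugLite lysis is the measured value, with a prior CellTiter-Fluor read for cell health.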
Nrf2 activator: activates Nrf2 signaling | Potency, µM (titrated, usually from 46.1 µM), inactives show at the highest dose activation, most hits filed as activators | AREc32 ARE-luciferase reporter (MCF7-derived line), luminescence, 24 h | AID 624171 | 410,000 compounds, 0.31% hits; also: % of control where 0% means no effect; nearly all actives have a fitted effect of over 65% in size
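Luciferase luminescence (Steady-Glo, 30 min at room temperature) served as the read-out of ARE activation in AREc32 cells treated with compounds for 24 hr at 37 deg C.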
S2 tox: viability counter-screen for ATXN expression inhibitors; 400,000 compounds, 0.49% hits; S2 cells (HEK-293 line with an ATXN2-luciferase reporter) viability, CellTiter-Fluor protease fluorescence, 24 h; Potency, µM (highest dose often 56.7 µM), most hits filed as cytotoxic; AID 651635; also: nearly all actives have a fitted effect of over 40% in size
ATXN2 expr inh: ATXN2 expression inhibition; HEK-293 ATXN2-luciferase reporter, luminescence, 24 h; Potency, µM (doses to about 57 µM), for the others: at the highest dose activity change, negative = inhibition, most hits filed as inhibitors; 360,000 compounds, 0.72% hits; AID 1745845; also: % is scaled to controls: 0 for no effect and ±100 for the full control effect; nearly all actives have a fitted effect of over 55% in size
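ATXN2-luciferase reporter cells (luciferase flanked by upstream and downstream ATXN2 gene portions) were treated 24 h at 37 °C with compounds at up to 57 uM. SteadyGlo luminescence gave expression; GF-AFC fluorescence gave viability.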
Numbers without * were called inactive; i = inactive; ? = inconclusive; nt = no result shown; ! = not active in a repeat; [ ] = dose if it differs, or a comment. Sampled rows, rich in hits. Any-hit rate of the full collection: about 2.9%. Calls follow the shape of the dose curve; as a rule, active = well fitted curve in the direction sought with a large enough effect; inconclusive = small, poorly fitted or top-dose-only effect, or another doubt; inactive = no such curve, though single readings can be large; an effect the other way counts as inactive or inconclusive. Potency is read from the fitted curve at half-maximal effect.

SMILES	A549 viability	Nrf2 block	Nrf2 activator	S2 tox	ATXN2 expr inh
Cc1nn(-c2ccccn2)c2c1C(c1ccccc1Cl)C1=C(N2)c2ccccc2C1=O (configuration not stated)	-4%	-3%	0%	2.2µM*	?
CCC1(C2CCN(Cc3cccc4ccccc34)CC2)NC(=O)N(Cc2ccc3c(c2)OCO3)C1=O (configuration not stated)	nt	nt	nt	i	nt
O=C1C=C(N2CCOCC2)c2ccccc2C1=O	?	21µM*	-4%	25µM*	?
Cc1c(C(=O)N(CCO)C(C)C)cnn1-c1ncc2c(n1)-c1ccccc1CCC2	nt	nt	nt	i	nt
CCc1ccc(S(=O)(=O)Nc2ccc3c(c2)sc(=O)n3C)cc1	3%	nt	7%	nt	nt
O=C(/C(C=Nc1cccc(C(F)(F)F)c1)=C(/O)c1ccco1)C(F)(F)F	7%	27%	7.9µM*	i	45%
O=C(c1noc2c1CCCCC2)N1CCN(c2ccc(Cl)cc2)CC1	-1%	8.2µM*	-1%	nt	nt
CCOC(=O)c1c(NC(=O)CSc2cn(CCNC(=O)c3ccccc3OC)c3ccccc23)sc2c1CCCC2	-4%	?	-1%	i	12%
c1nc(NCCc2cnc[nH]2)c2ccc(-c3ccc4c(c3)OCO4)cc2n1	18%	11%	nt	nt	nt
CCOc1ccc(NC(=O)N2CC3CCCN3c3ccccc32)cc1 (configuration not stated)	-8%	37%	5%	nt	nt
Cc1[nH]n2c(=O)cc(-c3ccc(Cl)cc3)nc2c1-c1ccccc1	-17%	7.3µM*	0%	i	3.5µM*
COc1ccc(C(=O)Nc2cccc([N+](=O)[O-])c2)cc1Br	-24%	?	3%	?	-31%
CC(C)(C)OC(=O)Cc1nnc(-c2nc3ccccc3[nH]2)s1	-3%	?	nt	nt	nt
Cn1c(N)c(C(=O)COC(=O)c2cc(C(F)(F)F)nc3ccccc23)c(=O)n(Cc2ccccc2)c1=O	13%	21µM*	-1%	i	-37%
NC(=NCCCCCCN=C(N)/N=C(\N)Nc1ccc(Cl)cc1)/N=C(\N)Nc1ccc(Cl)cc1	?	23µM*!	0%	32µM*!	20µM*!
CCCCN(CC)S(=O)(=O)c1ccc(C(=O)Nc2nnc(CSC)o2)cc1	-21%	?	-2%	i	-25%
COc1ccc(-c2csc(N(C)C(=O)c3ccco3)n2)cc1	10%	14%	4%	i	10%
O=C(/C=C/c1ccccc1)NC(NC(=S)Nc1cc(Cl)ccc1Cl)C(Cl)(Cl)Cl (configuration not stated)	?	4.1µM*	9%	?	?
Cc1cc(NC(=O)c2c(F)cccc2F)n(-c2nc3ccccc3[nH]2)n1	?	?	-2%	i	-29%
Cc1cc(OCC(=O)NCC2(N3CCN(C)CC3)CCCCC2)cc(C)c1Cl	-23%	26%	10%	nt	nt
CC12CCC=CC1C(c1ccc3ccccc3c1C=Cc1ccccc1)N(Cc1ccccc1)C2=O (configuration not stated)	12%	4%	nt	nt	nt
O=C1OC(/C(=C\Nc2cc(Cl)ccc2O)[N+](=O)[O-])c2ccccc21 (configuration not stated)	-8%	?	11µM*	i	-3%
Cc1cccc(NC(=O)COc2ccc(-c3nn(C)c(=O)c4ccccc34)cc2)c1	?	23µM*	-3%	?	?
Cc1[nH]nc2ccc(-c3cncc(OC[C@@H](N)Cc4ccccc4)c3)cc12	nt	nt	nt	nt	3.1µM*
Cn1c2ccccc2c2c3c(c4c5ccccc5n(CCC#N)c4c21)CNC3=O	nt	nt	nt	nt	6.9µM*
SMILES	A549 viability	Nrf2 block	Nrf2 activator	S2 tox	ATXN2 expr inh
CCc1cc(-c2n[nH]c(C)c2-c2ccc3c(c2)OCCO3)c(O)cc1O	nt	nt	nt	nt	6.1µM*
CCCC/C=C/[C@H](c1ccccc1)[C@H](CO)Cc1cnc2ccccc2c1	7%	0%	nt	nt	nt
COc1ccc(C(NC(=O)C2CCN(CCOc3ccc(Cl)cc3Cl)CC2)c2ccccn2)cc1 (configuration not stated)	nt	nt	6%	?	?
CSc1ccccc1NC(=O)COc1ccc(Cl)cc1Cl	?	?	7%	i	9%
Cc1cccc(C=NNc2cc(N3CCOCC3)nc(OCCc3ccccn3)n2)c1	nt	nt	nt	nt	0.97µM*
Cc1ccc(C)c(NC(=O)CN(C)C(=O)c2cccc(S(=O)(=O)N3CCCC3)c2)c1	1%	-11%	0%	i	1%
O=C(NC1CCN(Cc2ccccc2)CC1)c1cccc(S(=O)(=O)Nc2ccc(F)cc2)c1	?	16µM*	0%	i	-37%
O=C(NCCc1ccccn1)C1CC12CCN(C(=O)c1c(F)cccc1Cl)CC2 (configuration not stated)	nt	nt	nt	i	nt
COc1ccc(C(=O)/C=C/C(=O)N(CC(=O)NC2CCCCC2)Cc2ccccc2OC)c(O)c1	?	?	19%	nt	21µM*
Cc1ccc(S(=O)(=O)N(C)c2ccc(OCC(=O)Nc3nc4ccccc4s3)cc2)cc1	-1%	21µM*	6%	i	?
O=C1COc2ccc(S(=O)(=O)CCC(=O)N3CCN(c4ccccc4)CC3)cc2N1	-3%	2%	0%	i	6%
CC(=O)Nc1ccc(NC(=O)COc2cccc3c2OC(C)(C)C3)cc1	4%	4%	-1%	i	0%
Cc1ccc2cc(CCNS(=O)(=O)c3ccc(Br)cc3)c(=O)[nH]c2c1C	-23%	23µM*	2%	i	-32%
N#CN1CCC(N[S+](=O)([O-])c2cccc(F)c2)CC1	1%	12%	nt	nt	nt
CN1/C(=C\C=N\O)C(C)(C)c2ccccc21	0%	-2%	0%	i	14%
CC(C)(C)c1cc(NC(=O)Nc2ccc(-c3cn4c(n3)sc3cc(OCCN5CCOCC5)ccc34)cc2)no1	nt	nt	nt	nt	-6%
N#Cc1c(Cl)cccc1Oc1ccc([S+](=O)([O-])N2CCN([S+](=O)([O-])c3c(F)cccc3F)CC2)cc1	1%	4%	nt	nt	nt
Cn1nc(C(F)(F)F)c2cc(C(=O)Nc3ccc(F)c(Cl)c3)sc21	-8%	13µM*	-1%	i	0%
Cc1coc2ccccc2c1=O	nt	nt	nt	i	5%
